# According to PubChem BioAssay AID540327 (National Center for Advancing Translational Sciences (NCATS), 2011):
# Some of the results follow. Records with an inconclusive call do not appear. Activity calls are given as the source filed them. Calls follow the shape of the dose curve; as a rule, active = well fitted inhibition curve with a large enough effect; inconclusive = small, poorly fitted or top-dose-only effect; inactive = flat fitted curve, though single readings scatter.
# Biological target: Ubiquitin carboxyl-terminal hydrolase 1 (Homo sapiens) (UniProt O94782)
# Test: Inhibitors of USP1/UAF1: Hit Validation in Primary Assay
# Conditions: Ub-Rhodamine cleavage, fluorescence kinetic read
# From the text: Deubiquitinating enzymes (DUBs) are a class of enzymes that can cleave isopeptide bond formed between the C-terminal carboxylate of ubiquitin and a lysine side-chain amino group on the target protein. Among them, ubiquitin specific proteases (USPs) constitute the largest DUB family. Human USPs are emerging as promising targets for pharmacological intervention because of their connection to a number of human diseases, including prostate, colon and breast cancer (1, 2), pediatric acute lymphoblastic leukemia (3), and familial cylindromatosis (4). The advantage of inhibiting USPs lies in the potential specificity of therapeutic intervention that can lead to better efficacy and reduce nonspecific side effects. […] This miniaturized assay has a fluorescent read-out and is used to screen the NIH Molecular Libraries Small Molecule Repository (MLSMR) in order to identify a small molecule that inhibits USP1. […]
# 3 microliters of reagents (buffer in columns 3 and 4 as negative control and 1nM USP1/UAF1 complex in columns 1, 2, and 5-48) are dispensed into Greiner black solid bottom 1536-well assay plates. […] The plates are immediately centrifuged at 1000 rpm for 15 seconds, and subsequently transferred to a ViewLux high-throughput CCD imager (PerkinElmer) wherein kinetic measurements of fluorescence are acquired using 480 nm excitation/540 nm emission filter set (6 reads every 60 seconds, see Table 1). […]
# Ubiquitin carboxyl-terminal hydrolase 1 (Homo sapiens), sequence (O94782 whole entry, looked up): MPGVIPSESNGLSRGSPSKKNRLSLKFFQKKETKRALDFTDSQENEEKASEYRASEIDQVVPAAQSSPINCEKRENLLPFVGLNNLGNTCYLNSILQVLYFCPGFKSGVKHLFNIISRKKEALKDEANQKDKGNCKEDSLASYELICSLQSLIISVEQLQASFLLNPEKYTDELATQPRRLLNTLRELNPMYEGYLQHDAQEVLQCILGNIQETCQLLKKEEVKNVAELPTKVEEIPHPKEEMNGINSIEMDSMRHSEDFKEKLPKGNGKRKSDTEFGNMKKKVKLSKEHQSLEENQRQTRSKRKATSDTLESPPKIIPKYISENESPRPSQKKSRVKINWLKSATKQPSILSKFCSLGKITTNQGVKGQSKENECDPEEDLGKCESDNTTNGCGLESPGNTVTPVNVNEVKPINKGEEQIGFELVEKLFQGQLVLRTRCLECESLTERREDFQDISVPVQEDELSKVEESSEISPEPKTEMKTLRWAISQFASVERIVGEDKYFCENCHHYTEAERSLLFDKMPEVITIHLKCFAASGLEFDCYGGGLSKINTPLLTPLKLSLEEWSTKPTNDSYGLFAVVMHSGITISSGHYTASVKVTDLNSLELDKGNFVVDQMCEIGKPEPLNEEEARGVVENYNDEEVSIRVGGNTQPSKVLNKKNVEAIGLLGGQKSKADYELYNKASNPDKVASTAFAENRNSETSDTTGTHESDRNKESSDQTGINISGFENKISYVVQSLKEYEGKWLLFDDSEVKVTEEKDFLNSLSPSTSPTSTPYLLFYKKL
smiles,measurement,value
CC(=O)c1c(O)c(C)c(O)c(Cc2c(O)c3c(c(C(=O)/C=C/c4ccccc4)c2O)OC(C)(C)C=C3)c1O,Potency,41.8 µM (active)
